Screens: PubChem BioAssay, National Center for Advancing Translational Sciences (NCATS)
Compounds with a hit are over-represented: about 17% of the library has one in this group of screens.
TGFb SMAD3 inh: TGF-b pathway inhibition | HepG2 CAGA-GFP TGF-b/SMAD3 reporter, GFP fluorescence, 18 h; TGF-beta stimulated, 500 pg/mL final | Potency, µM (series often up to 46.1 µM), inactives show at the highest dose activity, negative = inhibition, hits mostly inhibitors | 410,000 tested, 1.2% active | AID 588855; also: % is scaled to controls: 0 for no effect and ±100 for the full control effect; nearly all actives have a fitted effect of over 65% in size
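GFP signal (ex488/em500-530) from TGF-beta-stimulated HEPG2 CAGA-GFP cells, 500 pg/mL final, 18 h at 37 degrees C in DMEM plus 1% FBS, normalized to unstimulated and DMSO-stimulated controls.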
ATXN2 expr inh: inhibitors of ATXN2 expression; AID 1745845; Potency, µM (series often up to 57 µM), without a hit: top-dose activity change, negative = inhibition, usual class: inhibitors; 360,000 tested, 0.72% active; HEK-293 ATXN2-luciferase reporter, luminescence, 24 h; also: % is scaled to controls: 0 for no effect and ±100 for the full control effect; nearly all actives have a fitted effect of over 55% in size
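qHTS (up to 57 uM final) was run with 24 h compound exposure of reporter cells at 37 °C. Each well was multiplexed: SteadyGlo luminescence measured ATXN2-luciferase expression after a fluorogenic Gly-Phe-AFC viability readout (25 uM final).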
TDP1 cell CPT: growth inhibition of DT40 Tdp1-/-;hTDP1 cells with camptothecin (screen for TDP1 inhibitors); chicken DT40 Tdp1-/-;hTDP1 cells + 20 nM CPT, ATP luminescence, 48 h; Potency, µM (highest dose often 46.2 µM), for inactives: at the highest dose activity change, negative = growth inhibition, usual class: inhibitors; 420,000 tested, 12% active; also: % is scaled to controls: 0 for no effect and ±100 for the full control effect; nearly all actives have a fitted effect of over 55% in size
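Chicken DT40 Tdp1-/- cells stably complemented with human TDP1 were seeded at 400 cells/well in medium containing 20 nM camptothecin, exposed to pin-transferred compounds, and grown at 37 °C for at least 48 hr. Viability was read as ATP luminescence.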
DT40 TDP1 no CPT: qHTS for Inhibitors of human tyrosyl-DNA phosphodiesterase 1 (TDP1): qHTS in cells in absence of CPT | DT40 Tdp1-/- hTDP1 cells, no CPT, ATP luminescence, 48 h | Potency, µM (titrated, usually from 46.2 µM), for the others: top-dose activity change, negative = growth inhibition, usual class: inhibitors | 420,000 tested, 15% active | AID 686978, 2013; also: % is scaled to controls: 0 for no effect and ±100 for the full control effect; nearly all actives have a fitted effect of over 55% in size
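A cellular qHTS used chicken DT40 cells lacking endogenous Tdp1 but carrying stably transfected human TDP1. Compounds were applied without camptothecin, and cell growth kinetics were judged by ATP-dependent luminescence after ≥48 hr.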
ATXN viability: reduces viability in counter-screen for ATXN expression inhibitors. S2 cells (HEK-293 line with an ATXN2-luciferase reporter) viability, CellTiter-Fluor protease fluorescence, 24 h. Potency, µM (series often up to 56.7 µM), actives largely listed as cytotoxic. 400,000 tested, 0.49% active. AID 651635; also: nearly all actives have a fitted effect of over 40% in size
HepG2 viability: counter-screen for TGF-b inhibitors: cytotoxicity in HepG2 cells | HepG2 CAGA-GFP viability, ATP luminescence, 18 h | Potency, µM (top dose mostly 46.1 µM), for inactives: top-dose activity change, negative = cytotoxicity, most hits filed as cytotoxic | 410,000 tested, 0.76% active
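CellTiter-Glo luminescence gave cytotoxicity after 18 hours at 37 degrees C. The cells were HepG2 CAGA-GFP in 1% FBS DMEM, stimulated with 500 pg/mL TGF-beta after compound addition. %Activity was normalised to no-cell wells (complete cell-killing) and DMSO (no toxicity), and curves were fitted and classified.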
Starred values were filed as active, the others as inactive; [ ] = another dose, or the depositor's remark. Calls follow the shape of the dose curve; as a rule, active = well fitted curve in the direction sought with a large enough effect; inconclusive = small, poorly fitted or top-dose-only effect, or another doubt; inactive = no such curve, though single readings can be large; an effect the other way counts as inactive or inconclusive. Potency is read from the fitted curve at half-maximal effect.

How did COc1cnc(-c2ccccc2)nc1Sc1ccccc1 do in these assays?
TGFb SMAD3 inh: -26%; ATXN2 expr inh: 10%; TDP1 cell CPT: 0%; DT40 TDP1 no CPT: inconclusive; ATXN viability: inactive; HepG2 viability: -19%

Results for Cc1ccc(Cl)cc1Nc1nn2c(=O)c3ccc(C(=O)N4CCCC(C)C4)cc3nc2s1 (centres undefined) ?
TGFb SMAD3 inh: -25%; TDP1 cell CPT: inconclusive; DT40 TDP1 no CPT: inconclusive; HepG2 viability: -19%

Results for C/C(=N\Nc1ccccn1)c1ccc2c(c1)OCO2 ?
TGFb SMAD3 inh: 3%; ATXN2 expr inh: 68%; TDP1 cell CPT: 18µM*; DT40 TDP1 no CPT: inconclusive; ATXN viability: inactive; HepG2 viability: -25%

Results for C=CCNC(=O)c1c2c(nc3ccccc13)-c1ccccc1CC2 ?
TGFb SMAD3 inh: -3%; ATXN2 expr inh: 2%; TDP1 cell CPT: -21%; DT40 TDP1 no CPT: -24%; ATXN viability: inactive; HepG2 viability: -1%

Results for O=C(c1ccc(-c2cccc(C(F)(F)F)c2)o1)N1CCN(c2ccccc2)CC1 ?
TGFb SMAD3 inh: -16%; ATXN2 expr inh: -7%; TDP1 cell CPT: -2%; DT40 TDP1 no CPT: -5%; ATXN viability: inactive; HepG2 viability: 3%

What do the screens show for `COCCNC(=O)C(NC(=O)C1CCCCC1)C(C)C` (centres undefined)?
TGFb SMAD3 inh: 20%; ATXN2 expr inh: 6%; TDP1 cell CPT: 6%; DT40 TDP1 no CPT: -9%; ATXN viability: inactive; HepG2 viability: -30%

What do the screens show for `CSC(=S)N/N=C(\C)c1ccccc1`?
TGFb SMAD3 inh: inconclusive; ATXN2 expr inh: -21%; TDP1 cell CPT: 3.3µM*; DT40 TDP1 no CPT: inconclusive; ATXN viability: inactive; HepG2 viability: -63%

Results for Cc1cc(C)c(C(=O)COc2cccnc2[N+](=O)[O-])cc1C ?
TGFb SMAD3 inh: inconclusive; ATXN2 expr inh: 7%; TDP1 cell CPT: 4.1µM*; DT40 TDP1 no CPT: 5.8µM*; ATXN viability: inactive; HepG2 viability: -71%

How did CCN1C(=O)[C@H]2[C@@H](c3ccc(-c4ccccc4)cc3)N3CCC[C@@]3(C(=O)OC)[C@H]2C1=O do in these assays?
TGFb SMAD3 inh: 1%; ATXN2 expr inh: -5%; TDP1 cell CPT: inconclusive; DT40 TDP1 no CPT: 18µM*; ATXN viability: inactive; HepG2 viability: -7%

What do the screens show for `COc1cccc(N2CCN(C(=O)c3ccc4ccccc4c3)CC2)c1`?
TGFb SMAD3 inh: inconclusive; ATXN2 expr inh: 6%; TDP1 cell CPT: inconclusive; DT40 TDP1 no CPT: inconclusive; ATXN viability: inactive; HepG2 viability: 6%

Results for CCOC(=O)C(=Cc1ccc(-n2cncn2)cc1)C(=O)OCC ?
TGFb SMAD3 inh: inconclusive; ATXN2 expr inh: inconclusive; TDP1 cell CPT: 12µM*; DT40 TDP1 no CPT: 13µM*; ATXN viability: inconclusive; HepG2 viability: -93%

What do the screens show for `C=CCC[C@H](CCCCC)OC(=O)/C=C/[C@@H](O)[C@H](O)C[C@@H](O)CC=C`?
ATXN2 expr inh: -10%; TDP1 cell CPT: 18µM*; DT40 TDP1 no CPT: 18µM*; ATXN viability: inconclusive

Results for CC(C)CC(CO)N1CCN(C(=O)c2cccc(Cl)c2)CCC1=O (centres undefined) ?
TGFb SMAD3 inh: -4%; ATXN2 expr inh: -8%; TDP1 cell CPT: -16%; DT40 TDP1 no CPT: -16%; ATXN viability: inactive; HepG2 viability: -7%

How did CN(C)c1ccc(C=Nc2cnc3ccccc3c2)cc1 do in these assays?
TGFb SMAD3 inh: 6%; TDP1 cell CPT: inconclusive; DT40 TDP1 no CPT: inconclusive; HepG2 viability: -6%

What do the screens show for `COc1cc(NC(=O)c2nc(-c3ccncc3)no2)cc(OC)c1OC`?
TGFb SMAD3 inh: -11%; TDP1 cell CPT: -28%; DT40 TDP1 no CPT: inconclusive; HepG2 viability: -15%

Results for CCOC(=O)C1CCN(C(=O)CC(C)c2ccccc2)CC1 (centres undefined) ?
TGFb SMAD3 inh: 4%; ATXN2 expr inh: 2%; TDP1 cell CPT: 18µM*; DT40 TDP1 no CPT: inconclusive; ATXN viability: inactive; HepG2 viability: -13%

How did Cc1cc(NC(=O)c2c(Cl)cccc2Cl)no1 do in these assays?
TGFb SMAD3 inh: -12%; ATXN2 expr inh: -14%; TDP1 cell CPT: 4%; DT40 TDP1 no CPT: -6%; ATXN viability: inactive; HepG2 viability: 23%

What do the screens show for `O=C(COC(=O)CNS(=O)(=O)/C=C/c1ccccc1)Nc1cccc2ccccc12`?
TGFb SMAD3 inh: -22%; ATXN2 expr inh: -10%[11.3 µM]; TDP1 cell CPT: 2%; DT40 TDP1 no CPT: 7%; ATXN viability: inactive; HepG2 viability: 2%

How did CCS(=O)(=O)c1ncc(N(Cc2ccco2)Cc2sccc2C)c(C(=O)Nc2cc(C)ccc2C)n1 do in these assays?
TGFb SMAD3 inh: -21%; ATXN2 expr inh: 5%; TDP1 cell CPT: inconclusive; DT40 TDP1 no CPT: 21µM*; ATXN viability: inactive; HepG2 viability: -5%

Results for COc1cc(NC(=O)c2ccco2)c(OC)cc1NC(=O)c1cc(OC)c(OC)c(OC)c1 ?
TGFb SMAD3 inh: 17%; ATXN2 expr inh: -9%; TDP1 cell CPT: inconclusive; DT40 TDP1 no CPT: 21µM*; ATXN viability: inconclusive; HepG2 viability: 6%

What do the screens show for `CC(=O)Nc1nonc1-c1nnc(SCC(=O)Nc2cc(Cl)ccc2C)n1C`?
TGFb SMAD3 inh: 2%; ATXN2 expr inh: 8%; TDP1 cell CPT: -20%; DT40 TDP1 no CPT: -26%; ATXN viability: inactive; HepG2 viability: -15%

What do the screens show for `O=C(COC(=O)c1cccnc1Cl)Nc1nc(-c2ccccc2)cs1`?
TGFb SMAD3 inh: -4%; ATXN2 expr inh: 18%; TDP1 cell CPT: -16%; DT40 TDP1 no CPT: -7%; ATXN viability: inconclusive; HepG2 viability: -2%
